Measured values: the supplement of paper PMC6555819

Assays:
Assay in all cases: PBM binding z-score (relative to random genomic background probes); higher = stronger binding; sequences stand for … in GC…GCGATTGACAGCGTAGAATGAAGG
[1] = test system: FXR:RXRa (NR concentration 270 nM, RXRa partner concentration 90 nM)
In short: (§1)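 Binding z-scores were set against random background probes. The data came from custom Agilent 4×180K protein-binding microarrays carrying double-stranded probes with 34-nt variable regions, incubated 1 h with ligand-free nuclear receptor dimers. Partner-specific antibodies detected binding, and scanned fluorescence was regression-normalized.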

[2] = test system: LXRa:RXRa (NR concentration 270 nM, RXRa partner concentration 90 nM)
In short: as §1

[3] = test system: LXRa homodimer (NR concentration 270 nM)
In short: as §1

[4] = test system: LXRb:RXRa (NR concentration 270 nM, RXRa partner concentration 90 nM)
In short: as §1

[5] = test system: LXRb homodimer (NR concentration 270 nM)
In short: as §1

[6] = test system: PPARa:RXRa (NR concentration 270 nM, RXRa partner concentration 90 nM)
In short: as §1

[7] = test system: PPARg:RXRa (NR concentration 180 nM, RXRa partner concentration 90 nM)
In short: as §1

[8] = test system: PPARg:RXRa 270nM:90nM, anti-RXR (NR concentration 270 nM, RXRa partner concentration 90 nM)
In short: as §1

[9] = test system: PPARg:RXRa 30nM:10nM, anti-RXR (NR concentration 30 nM, RXRa partner concentration 10 nM)
In short: as §1

[10] = test system: PPARg:RXRa 90nM:30nM, anti-RXR (NR concentration 90 nM, RXRa partner concentration 30 nM)
In short: as §1

[11] = test system: PPARg:RXRa DBDmut IVT, anti-RXR (DBD mutation: RXRa K156A/R161A, NR concentration 270 nM, RXRa partner concentration 90 nM)
In short: as §1

[12] = test system: PPARg:RXRa IVT, anti-PPARg (NR concentration 270 nM, RXRa partner concentration 90 nM)
In short: as §1

[13] = test system: PPARg DBDmut:RXRa IVT, anti-PPARg (DBD mutation: PPARg1 K132A/R137A, NR concentration 270 nM, RXRa partner concentration 90 nM)
In short: as §1

[14] = test system: PPARg DBDmut IVT, anti-PPARg (DBD mutation: PPARg1 K132A/R137A, NR concentration 270 nM)
In short: as §1

[15] = test system: PPARg homodimer (NR concentration 180 nM)
In short: as §1

[16] = test system: PXR:RXRa (NR concentration 270 nM, RXRa partner concentration 90 nM)
In short: as §1

[17] = test system: PXR homodimer (NR concentration 270 nM)
In short: as §1

[18] = test system: RARa:RXR (NR concentration 270 nM, RXRa partner concentration 90 nM)
In short: as §1

[19] = test system: RARa homodimer (NR concentration 270 nM)
In short: as §1

[20] = test system: RARb:RXRa (NR concentration 270 nM, RXRa partner concentration 90 nM)
In short: as §1

Sequence	PBM binding z-score [1]	PBM binding z-score [2]	PBM binding z-score [3]	PBM binding z-score [4]	PBM binding z-score [5]	PBM binding z-score [6]	PBM binding z-score [7]	PBM binding z-score [8]	PBM binding z-score [9]	PBM binding z-score [10]	PBM binding z-score [11]	PBM binding z-score [12]	PBM binding z-score [13]	PBM binding z-score [14]	PBM binding z-score [15]	PBM binding z-score [16]	PBM binding z-score [17]	PBM binding z-score [18]	PBM binding z-score [19]	PBM binding z-score [20]
GTACCAAGCTGAATAGGTCGTTGATGAGTAGGCG	-0.533	-0.288	-0.35	-0.237	-1.03	0.192	0.271	0.0324	-0.305	-0.334	-0.646	-0.114	-1.16	-0.822	-1.1	-0.255	-0.471	0.235	-0.336	0.0822
TCATATAGGTAAAAGGTGAAAGTCGGTGTGGTAA	1.8	2.29	0.452	2.29	0.0331	5.57	9.43	8.85	10.3	10.2	5.72	5.59	2.1	0.745	2.06	2.17	0.508	3.73	2.49	2.22
TAGCCTAGGTCATGGGCCAGTATGCCACGCGAAC	4.69	3.46	0.00314	2.02	-0.474	4.18	4.02	3.65	0.999	2.81	1.9	3.62	-0.369	0.218	1.49	1.42	-0.923	2.53	-0.739	3.93
TCGAGTAGGTTAGGGTCATTCAGAATGGCGTCGA	4.57	3.41	0.537	3.62	-0.146	4.66	3.15	4.16	2.2	3.52	2.47	2.77	-0.28	0.496	2.22	4.55	2.03	5.08	0.43	3.08
TCTTGTAGATCTAGCAGGTTAAGAAAGCCTGAGT	0.335	0.398	-0.285	0.453	-0.499	0.695	-0.571	1.22	2.48	1.86	1.5	0.0743	0.126	0.6	-0.214	0.527	0.101	0.57	0.175	0.0972
CCTAGCAAGCCAATCTGGGTCACTCAAGGCTTGA	0.309	0.44	-0.472	0.641	-0.582	3.06	1.85	1.79	-0.259	0.994	3.85	4.86	-0.252	-0.0798	0.973	0.841	-0.371	1.69	-0.371	0.92
GTACCCAGGTGAATAGGTCGTTGATGAGTAGGCG	0.381	0.343	-0.131	0.285	-0.0749	1.59	1.34	1.25	0.309	0.972	1.26	2.42	-0.166	-0.407	0.786	0.279	0.138	1.08	0.238	0.908
CCTAGGTGGTCAGGAGGTCACACACCGGATATGA	3.9	3.3	1.72	3.05	0.062	3.95	3.45	3.53	1.29	3.03	0.549	3.02	-0.0513	-0.161	3.26	4.04	1.33	4.78	1.85	3.71
CGTCAAAGTTCAAGGTATCGTAACAGAAAGCAGC	5.48	5.39	2.28	3.16	1.03	4.38	3.83	4.59	1.75	3.38	0.378	1.35	-0.37	0.459	2.03	3.81	1.91	3.09	1.17	4.93
CGAACTAGGTCATTGACACGACAGTGAATAGTAA	5.16	3.65	0.689	2.48	0.158	4.67	7.57	6.21	3.95	5.54	7.93	8.44	3.78	3.06	2.25	1.33	0.767	2.2	0.177	3.52
GGAACGAGGGCATTTGAGTTGATAGCATGGCGAT	1.31	1.6	-0.156	0.482	-0.207	1.65	0.939	0.641	-0.0141	0.257	2.97	2.01	-0.643	-0.444	0.183	4	2.08	0.869	-0.446	1.96
CCTCGGAGGACAGAAGGTAAGAGCTGTCCGCTTT	-0.304	-0.532	-0.965	-1.02	-1.17	-0.652	-0.402	-0.815	-1.03	-0.914	-0.432	-0.658	-1.58	-1.77	-0.354	-0.918	-0.487	-0.713	-0.583	0.19
GGCACGAGGGCATTCGAGTTGATAGCATGGCGAT	1.22	1.79	-0.515	0.139	-1.26	0.942	0.663	0.216	-0.477	-0.229	1.63	0.977	-1.13	-1.45	-0.356	3.77	1.72	0.606	-0.627	1.95
